Assay results from PubChem BioAssay (NCATS).
Results filed as inconclusive are left out. Activity calls are given as the source filed them. Calls follow the shape of the dose curve; as a rule, active = well fitted curve in the direction sought with a large enough effect; inconclusive = small, poorly fitted or top-dose-only effect, or another doubt; inactive = no such curve, though single readings can be large; an effect the other way counts as inactive or inconclusive.

System: not listed separately
Experiment: Primary fluorescence-based thiol-reactive (MSTI) qHTS assay for identification of artifact compounds. (AID 1845221); also: nearly all actives have a fitted effect of over 65% in size; also: potency is read from the fitted curve at half-maximal effect;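 as to activity change, negative = thiol reactive: thiol-reactive compounds lower the probe fluorescence signal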
Conditions: MSTI thiol-reactivity probe, 1 h; series mostly up to 53.8 µM; activity change, negative = thiol reactive: at the top concentration
Outline: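 Curve-fitted percent inhibition (4-parameter Hill) derived from fluorescence, Ex 525/Em 598 nm, scaled with Acetyl-MSTI and MSTI; 1 h incubation at room temperature.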
In the case of `CC1=CC(=O)CC(C)(C)C1CO[C@@H]1O[C@H](CO)[C@@H](O)[C@H](O)[C@H]1O` (some centres not stated), the “activity change, negative = thiol reactive” value (shortened to “activity change”) is reported as -17.1% (inactive).
With `CC1(C)C2CC[C@@]34CC(CC[C@H]3[C@]2(C)CC[C@@H]1O[C@@H]1O[C@H](CO)[C@@H](O)[C@H](O)[C@H]1O)[C@](C)(O)C4` (some centres not stated) the “activity change” value was 77.5% [at 25.6 µM] (inactive).
In the case of `O=C(OCC1OC(Oc2ccc(O)cc2COC(=O)C2(O)C(O)CCC(=O)C2OC(=O)C2C=CCC2)C(OC(=O)C2C=CCC2)C(O)C1O)C1C=CCC1` (configuration not stated), the “activity change” value is reported as 20.7% [at 25.6 µM] (inactive).
In the case of `COC(=O)C[C@@H]1C(C(=O)O)=CO[C@@H](O[C@@H]2O[C@H](CO)[C@@H](O)[C@H](O)[C@H]2O)/C1=C\COC(=O)/C=C/c1ccc(O)c(OC)c1`, the “activity change” value is reported as -3.69% [at 25.6 µM] (inactive).
For `C=C1CC[C@@]2(OC1)O[C@H]1CC3C4CC=C5C[C@@H](O[C@@H]6O[C@@H](C)[C@H](O)[C@@H](O)[C@H]6O)C[C@@H](O[C@@H]6O[C@H](C)[C@H](O)[C@H](O)[C@H]6O[C@@H]6O[C@@H](C)[C@H](O)[C@@H](O)[C@H]6O)[C@]5(C)C4CC[C@]3(C)[C@H]1[C@@H]2C` (some centres not stated), the activity change, negative = thiol reactive was 170% [at 11.5 µM] (inactive).
In the case of `CC(C)(CC(=O)N1CCCC1)NCC(=O)N1C[C@@H](F)C[C@H]1C#N`, the “activity change” value is reported as -5.84% (inactive).
With `CC1C2=CC(=O)OC2(O)CC2C1C(OC(=O)c1ccccc1)C(OC(=O)c1ccccc1)C1(O)C2(C)CCC(O)C1(C)C(=O)O` (configuration not stated) the “activity change” value was 19.1% [at 25.6 µM] (inactive).
For `CCC[C@H](N[C@@H](C)C(=O)N1[C@H](C(=O)O)C[C@@H]2CCCC[C@@H]21)C(=O)O`, the “activity change” value was -3.94% (inactive).
In the case of `CC(C)=CCc1c(O)cc2oc3cc(C)cc(O)c3c2c1C`, the Potency is reported as 4.74 µM (active).
In the case of `Cc1cc(-n2c(=O)[nH]c(=O)n(C)c2=O)ccc1Oc1ccc(SC(F)(F)F)cc1`, the “activity change” value is reported as 242% (inactive).
In the case of `C/C=C(/C)C(=O)OC1C2OC2C2(CO2)C2C3OC(=O)C(C)C3CCC12C` (configuration not stated), the “activity change” value is reported as 16.6% (inactive).
With `CC1=C2CC(=O)C(C)CC/C=C(\C)CC2OC1=O` (configuration not stated) the “activity change” value was -12.7% (inactive).
For `CC(=O)O[C@H]1C[C@@H](O)C(C)(C)C2C[C@@H](OC(C)=O)[C@@]3(C)C4=CCC(C(CO)CC(O)C5OC5(C)C)[C@]4(C)CCC3[C@]21C` (some centres not stated), the “activity change” value was 34.8% [at 25.6 µM] (inactive).
With `C[C@@H]1O[C@@H](O[C@H]2[C@H](O[C@H]3[C@H](O[C@H]4CC[C@@]5(C)C(CC[C@]6(C)C5CC=C5[C@@H]7CC(C)(C)C[C@@H](O)[C@]7(C)CC[C@]56C)[C@@]4(C)CO)O[C@H](C(=O)O)[C@@H](O)[C@@H]3O)O[C@H](C(=O)O)[C@H](O)[C@@H]2O)[C@H](O)[C@H](O)[C@H]1O` (some centres not stated) the activity change, negative = thiol reactive was 68.8% [at 11.5 µM] (inactive).
For `Fc1ccccc1-c1nc2ccn(Cc3ccc(-c4ccc(C(F)(F)F)cc4C(F)(F)F)nn3)cc-2n1`, the “activity change” value was 147% (inactive).

System: Nanoluciferase (engineered Oplophorus gracilirostris luciferase)
Experiment: Primary Nanoluciferase (NLuc) qHTS assay for identification of artifact compounds. (AID 1845222);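 also: 0% = DMSO and -100% = no enzyme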
Conditions: NLuc-conditioned medium, Nano-Glo luminescence, 5 min; series mostly up to 54.1 µM; activity, negative = inhibition: at the top concentration
Outline: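 Luminescence read-out of secreted NLuc in S16 cell conditioned medium (1:55); compounds tested with 15 min RT preincubation, then Nano-Glo substrate 1:100, 5 min. % inhibition vs no-enzyme and DMSO controls, 4-parameter Hill fit.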
In the case of `COC(=O)C1=COC(OC2OC(CO)C(O)C(O)C2O)C2C(COC(=O)/C=C/c3ccc(O)cc3)C(O)C(O)C12` (configuration not stated), the “activity, negative = inhibition” value is reported as 1.28% [at 25.7 µM] (inactive).
With `Cc1oc(S(=O)(=O)N2CCCCC2)cc1NC(=O)Nc1ccccc1` the “activity, negative = inhibition” value was 0.187% (inactive).
With `CCC/C=C1\OC(=O)C2=C1CCC(O)C2O` (configuration not stated) the “activity, negative = inhibition” value was -0.893% (inactive).
In the case of `Cc1ccc(COC(=O)N2CC[C@@H](CNc3ncccn3)[C@@H](F)C2)cc1`, the “activity, negative = inhibition” value is reported as -10.4% (inactive).
With `CC1(C)CC[C@]2(C(=O)O[C@@H]3O[C@H](CO)[C@@H](O)[C@H](O)[C@H]3O)CC[C@]3(C)C(=CCC4[C@@]5(C)C[C@@H](O)[C@H](O)[C@@](C)(CO)C5[C@H](O)C[C@]43C)C2C1` (some centres not stated) the “activity, negative = inhibition” value was -1.98% [at 25.7 µM] (inactive).
With `O=C(O)[C@H]1Cc2ccccc2CN1` the activity, negative = inhibition was 0% [at 6.45 µM] (inactive).
For `COC(=O)C1=CO[C@@H](O[C@@H]2O[C@H](CO[C@@H]3O[C@H](CO)[C@@H](O)[C@H](O)[C@H]3O)[C@@H](O)[C@H](O)[C@H]2O)[C@@H]2C(CO)=CC[C@H]12`, the “activity, negative = inhibition” value was 4.25% [at 25.7 µM] (inactive).
For `COc1cc(Nc2nc3c(s2)CCCC3c2ccccc2)ccc1-n1cnc(C)c1` (configuration not stated), the activity, negative = inhibition was 4.88% [at 11.6 µM] (inactive).
In the case of `CC1=CC[C@@]2(C)CC[C@@](O)(C(C)C)[C@@H]2[C@@H](O)C1`, the “activity, negative = inhibition” value is reported as -1.95% (inactive).
In the case of `C[C@@H]1O[C@@H](O[C@H]2[C@H](OC(=O)[C@]34CCC(C)(C)C[C@H]3C3=CCC5[C@@]6(C)C[C@@H](O)[C@@H](O)[C@@](C)(CO)C6[C@H](O)C[C@@]5(C)[C@]3(C)CC4)OC[C@H](O)[C@@H]2O)[C@H](O)[C@H](O)[C@H]1O[C@@H]1OC[C@@H](O)[C@H](O[C@H]2O[C@H](C)[C@@H](O)[C@H](O)[C@@H]2O)[C@H]1O` (some centres not stated), the activity, negative = inhibition is reported as 4.47% [at 11.6 µM] (inactive).
With `CC[C@H]1OC(=O)[C@H](C)[C@@H](O[C@H]2C[C@@](C)(OC)[C@@H](O)[C@H](C)O2)C(C)[C@@H](O[C@@H]2O[C@H](C)C[C@H](N(C)C)[C@H]2O)[C@](C)(O)C[C@@H](C)CN(C)[C@H](C)[C@@H](O)[C@]1(C)O` (some centres not stated) the “activity, negative = inhibition” value was 3.38% (inactive).
With `COCCN1CCC(C(=O)NO)(S(=O)(=O)c2ccc(Oc3ccc(OC(F)(F)F)cc3)cc2)CC1` the “activity, negative = inhibition” value was -2.03% (inactive).
